Experimental data published in PubChem BioAssay (NCI).
The panel holds about 79,000 compounds, 15% with a hit somewhere; the sample as a whole holds those more often. Activity calls are given as the source filed them. No stated cut-off is given here; in the data, active means growth inhibition above about 70%; inactive means the rest.

Legend:
[1] = NCI Yeast Anticancer Drug Screen. Data for the rad52 strain (AID 147);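 further: 0% = growth of vehicle-treated control cultures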; conditions: S. cerevisiae rad52 mutant growth inhibition, hits give high values
Procedure, shortened: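 Yeast strain carrying a DNA damage repair alteration was exposed to test compounds. Growth inhibition was measured relative to vehicle-treated controls.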

[2] = NCI Yeast Anticancer Drug Screen. Data for the wt1 strain (AID 149);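 further: 0% = growth of vehicle-treated wt1 cultures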; conditions: S. cerevisiae wt1 strain (SPY 50644) growth inhibition, hits give high values
Procedure, shortened: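 Each compound is tested on wt1 yeast and the loss of growth versus vehicle gives the inhibition value.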

[3] = NCI Yeast Anticancer Drug Screen. Data for the rad50EPP+ strain (AID 151);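 further: 0% = growth of vehicle-treated control cultures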; conditions: S. cerevisiae rad50 mutant strain, hits give high values
Procedure, shortened: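 Yeast strain carrying rad50 alteration (rad50EPP+) exposed to compounds; growth inhibition measured relative to vehicle-treated controls.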

[4] = NCI Yeast Anticancer Drug Screen. Data for the mgt1 strain (AID 153); conditions: S. cerevisiae mgt1 mutant growth inhibition, hits give high values
Procedure, shortened: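 Yeast mgt1 strain (DNA repair/cell-cycle alteration panel) exposed to compounds; growth inhibition measured relative to vehicle-treated controls.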

[5] = NCI Yeast Anticancer Drug Screen. Data for the rad50 strain (AID 155);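 further: 0% = growth of vehicle-only cultures of the same strain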; conditions: S. cerevisiae rad50 strain growth inhibition, hits give high values
Procedure, shortened: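 Vehicle-treated cultures provide the reference for the growth inhibition reported for compound-exposed, repair-deficient yeast.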

[6] = NCI Yeast Anticancer Drug Screen. Data for the mec2-1 strain (AID 157); conditions: S. cerevisiae mec2-1 strain, hits give high values
Procedure, shortened: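 mec2-1 yeast strain, carrying an alteration in DNA damage repair or cell cycle control, was exposed to compounds; growth inhibition was measured relative to vehicle-treated controls.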

[7] = NCI Yeast Anticancer Drug Screen. Data for the rad14 strain (AID 159);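 further: 0% = growth of vehicle-treated control cultures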; conditions: S. cerevisiae rad14 strain growth inhibition, hits give high values
Procedure, shortened: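 Inhibition of growth is reported for a repair-deficient yeast mutant following compound treatment, calculated relative to cultures that received vehicle.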

[8] = NCI Yeast Anticancer Drug Screen. Data for the sgs1 mgt1 strain (AID 161);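 further: 0% = growth of cultures given vehicle only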; conditions: S. cerevisiae sgs1 mgt1 strain, hits give high values
Procedure, shortened: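 Percent growth inhibition was derived by comparing compound-exposed mutant yeast with vehicle-exposed cultures. The strain carries alterations in DNA damage repair.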

[9] = NCI Yeast Anticancer Drug Screen. Data for the CLN2oe strain (AID 163);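 further: 0% = growth of vehicle-only control cultures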; conditions: S. cerevisiae CLN2oe strain, hits give high values
Procedure, shortened: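 Yeast cells carrying a defined cell-cycle control alteration were exposed to test compounds. Growth inhibition was scored against vehicle-treated control cultures.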

[10] = NCI Yeast Anticancer Drug Screen. Data for the cln2 rad14 strain (AID 165);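 further: 0% = growth equal to vehicle treated cultures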; conditions: S. cerevisiae cln2 rad14 strain, hits give high values
Procedure, shortened: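 Yeast carrying cln2 and rad14 alterations (cell cycle control and DNA damage repair) were exposed to compounds. Growth inhibition was measured against vehicle-treated controls.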

[11] = NCI Yeast Anticancer Drug Screen. Data for the bub3 strain (AID 167); conditions: S. cerevisiae bub3 mutant strain, hits give high values
Procedure, shortened: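 Mutant yeast screening strain plus compound; vehicle-treated cultures serve as the 0% inhibition reference.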

[12] = NCI Yeast Anticancer Drug Screen. Data for the wt2 strain (AID 169); conditions: S. cerevisiae wt2 strain growth inhibition, hits give high values
Procedure, shortened: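 Yeast cells were exposed to test compounds, and growth inhibition was measured relative to vehicle-treated controls.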

[13] = NCI Yeast Anticancer Drug Screen. Data for the mlh1 strain (AID 171);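 further: 0% = growth of vehicle-treated control cultures of the same strain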; conditions: S. cerevisiae mlh1 strain growth inhibition, hits give high values
Procedure, shortened: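 Yeast carrying a defined genetic alteration in DNA damage repair or cell cycle control were exposed to test compounds. Growth inhibition was measured relative to vehicle-treated controls.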

[14] = NCI Yeast Anticancer Drug Screen. Data for the sgs1 strain (AID 173);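 further: 0% = growth of vehicle-only control cultures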; conditions: S. cerevisiae sgs1 mutant, hits give high values
Procedure, shortened: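 Yeast mutant strains carrying defined defects in DNA damage repair or cell cycle control were exposed to test compounds. Growth inhibition was scored against vehicle-treated controls.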

[15] = NCI Yeast Anticancer Drug Screen. Data for the mlh1 rad18 strain (AID 175); conditions: S. cerevisiae mlh1 rad18 strain growth inhibition, hits give high values
Procedure, shortened: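 Growth inhibition of the yeast strain was measured after compound exposure and expressed relative to vehicle-treated controls. The strain carries defined defects in DNA damage repair.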

[16] = NCI Yeast Anticancer Drug Screen. Data for the rad18 strain (AID 177); conditions: S. cerevisiae rad18 mutant growth inhibition, hits give high values
Procedure, shortened: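 Yeast carrying a defined DNA damage repair alteration were exposed to compounds. Growth inhibition was expressed relative to vehicle-treated controls.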

[17] = at 5.0 µM (retest, dose inferred, filed as 0.5)
[18] = at 50.0 µM (retest, dose inferred, filed as 5.0)

Measured: growth inhibition

OC1CCCC2CCC[N-]C12.OC1CCCC2CCC[N-]C12.[O]=[V][OH] (stereo unspecified)
active: [1]; at 3.7 µM 98% | [1]; at 11.0 µM 98% | [1]; at 33.0 µM 97% | [1]; at 100.0 µM 97% | [2]; at 11.0 µM 85% | [2]; at 33.0 µM 93% | [2]; at 100.0 µM 96% | [3]; at 3.7 µM 96% | [3]; at 11.0 µM 96% | [3]; at 33.0 µM 95% | [3]; at 100.0 µM 95% | [4]; at 3.7 µM 88% | [4]; at 11.0 µM 98% | [4]; at 33.0 µM 97% | [4]; at 100.0 µM 97% | [5]; at 3.7 µM 95% | [5]; [17] 99% | [5]; at 11.0 µM 95% | [5]; at 33.0 µM 95% | [5]; [18] 97% | [5]; at 50.0 µM 86.8% | [5]; at 100.0 µM 95% | [6]; at 3.7 µM 86% | [6]; [17] 99% | [6]; at 11.0 µM 98% | [6]; at 33.0 µM 98% | [6]; at 50.0 µM 90.1% | [6]; at 100.0 µM 96% | [7]; at 3.7 µM 89% | [7]; at 11.0 µM 98% | [7]; at 33.0 µM 97% | [7]; at 100.0 µM 97% | [8]; [18] 98% | [8]; at 50.0 µM 91.5% | [9]; at 3.7 µM 78% | [9]; at 11.0 µM 93% | [9]; at 33.0 µM 95% | [9]; at 100.0 µM 96% | [10]; [18] 97% | [10]; at 50.0 µM 79.8% | [11]; at 3.7 µM 89% | [11]; [17] 99% | [11]; at 11.0 µM 98% | [11]; at 33.0 µM 98% | [11]; [18] 95% | [11]; at 50.0 µM 90.8% | [11]; at 100.0 µM 97% | [12]; at 11.0 µM 92% | [12]; at 33.0 µM 93% | [12]; at 100.0 µM 96% | [13]; at 11.0 µM 79% | [13]; at 33.0 µM 88% | [13]; at 100.0 µM 95% | [14]; at 11.0 µM 83% | [14]; at 33.0 µM 89% | [14]; at 100.0 µM 94% | [15]; [17] 99% | [15]; at 50.0 µM 86.8% | [16]; at 3.7 µM 95% | [16]; at 11.0 µM 96% | [16]; at 33.0 µM 96% | [16]; at 100.0 µM 96%
inactive: [1]; at 1.2 µM 54% | [2]; at 1.2 µM -4% | [2]; at 3.7 µM 67% | [3]; at 1.2 µM 47% | [4]; at 1.2 µM 24% | [5]; at 1.2 µM 47% | [6]; at 1.2 µM 3% | [6]; [18] 66% | [7]; at 1.2 µM 8% | [8]; [17] 19% | [9]; at 1.2 µM -12% | [10]; [17] 46% | [11]; at 1.2 µM 10% | [12]; at 1.2 µM -17% | [12]; at 3.7 µM 68% | [13]; at 1.2 µM -25% | [13]; at 3.7 µM 50% | [14]; at 1.2 µM 17% | [14]; at 3.7 µM 69% | [15]; [18] 64% | [16]; at 1.2 µM 46%

CCCCCCCCCCCCCCCCP(=O)(O)OCC(N)C(=O)O (stereo unspecified)
active: [1]; at 100.0 µM 95% | [2]; at 100.0 µM 97% | [4]; at 100.0 µM 97% | [5]; at 100.0 µM 96% | [6]; at 100.0 µM 96% | [7]; at 100.0 µM 93% | [8]; at 50.0 µM 93.5% | [13]; at 100.0 µM 96% | [14]; at 100.0 µM 95% | [15]; at 50.0 µM 73.9% | [16]; at 100.0 µM 97%
inactive: [1]; at 1.2 µM -5% | [1]; at 3.7 µM -40% | [1]; at 11.0 µM -38% | [1]; at 33.0 µM -15% | [2]; at 1.2 µM -38% | [2]; at 3.7 µM -46% | [2]; at 11.0 µM -46% | [2]; at 33.0 µM -31% | [3]; at 1.2 µM 0% | [3]; at 3.7 µM -5% | [3]; at 11.0 µM 5% | [3]; at 33.0 µM 20% | [3]; at 100.0 µM 69% | [4]; at 1.2 µM 15% | [4]; at 3.7 µM 21% | [4]; at 11.0 µM 7% | [4]; at 33.0 µM 43% | [5]; at 1.2 µM -14% | [5]; at 3.7 µM -14% | [5]; [17] -19% | [5]; at 11.0 µM -39% | [5]; at 33.0 µM 6% | [5]; [18] 46% | [5]; at 50.0 µM 66.9% | [6]; at 1.2 µM -22% | [6]; at 3.7 µM -24% | [6]; [17] -11% | [6]; at 11.0 µM -25% | [6]; at 33.0 µM -20% | [6]; [18] 3% | [6]; at 50.0 µM 58.8% | [7]; at 1.2 µM -67% | [7]; at 3.7 µM -61% | [7]; at 11.0 µM -55% | [7]; at 33.0 µM -47% | [8]; [17] -11% | [8]; [18] 39% | [9]; at 1.2 µM 1% | [9]; at 3.7 µM -3% | [9]; at 11.0 µM 0% | [9]; at 33.0 µM -6% | [9]; at 100.0 µM -8% | [10]; [17] 23% | [10]; [18] 7% | [10]; at 50.0 µM 60.9% | [11]; at 1.2 µM -1% | [11]; at 3.7 µM 1% | [11]; [17] -9% | [11]; at 11.0 µM 0% | [11]; at 33.0 µM -1% | [11]; [18] -8% | [11]; at 50.0 µM 60.1% | [11]; at 100.0 µM -13% | [12]; at 1.2 µM -1% | [12]; at 3.7 µM -2% | [12]; at 11.0 µM -4% | [12]; at 33.0 µM -2% | [12]; at 100.0 µM -3% | [13]; at 1.2 µM -18% | [13]; at 3.7 µM -26% | [13]; at 11.0 µM -53% | [13]; at 33.0 µM 20% | [14]; at 1.2 µM -31% | [14]; at 3.7 µM -58% | [14]; at 11.0 µM -44% | [14]; at 33.0 µM 18% | [15]; [17] -34% | [15]; [18] 29% | [16]; at 1.2 µM -3% | [16]; at 3.7 µM -8% | [16]; at 11.0 µM -10% | [16]; at 33.0 µM 14%
